Reference: PubChem BioAssay (NCI)
Where “and” joins values, the source holds several entries; their conditions need not be identical. Identical values can stand only once. Compounds without any hit were thinned out: in the full panel of roughly 83,000, 20% have a hit.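 Negative percent growth values reflect cell death: -40 means 40% of the cells present at the start died, and -100 means all died.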 Calls of active or inactive are those of the source. The calls were made as follows: active = growth percent below 10; inactive = the rest.

How the values were obtained:
Assay in all cases: NCI-60 one-dose screen, 48 h (100 = growth as untreated, 0 = no growth, -100 = all killed)
Conditions in all cases: 10 µM unless noted
NCI-H23 lung = test system: NCI-H23 lung
NCI-H226 lung = test system: NCI-H226 lung
NCI-H322M lung = test system: NCI-H322M lung
HOP-62 NSCLC = test system: HOP-62 NSCLC
NCI-H460 lung = test system: NCI-H460 lung
HOP-92 NSCLC = test system: HOP-92 NSCLC
A549/ATCC NSCLC = test system: A549/ATCC NSCLC
786-0 renal = test system: 786-0 renal
COLO 205 colon = test system: COLO 205 colon
DU-145 prostate = test system: DU-145 prostate
K-562 leukemia = test system: K-562 leukemia
MALME-3M melanoma = test system: MALME-3M melanoma
MDA-MB-231 breast = test system: MDA-MB-231 breast
RXF 393 renal = test system: RXF 393 renal
SF-268 CNS = test system: SF-268 CNS
SF-295 CNS = test system: SF-295 CNS
SF-539 CNS = test system: SF-539 CNS
UACC-257 melanoma = test system: UACC-257 melanoma
M14 melanoma = test system: M14 melanoma
NCI-H522 lung = test system: NCI-H522 lung

Measured: growth

Cc1cc(N2CCCCC2)nc(NCc2cc(Nc3ccnc4cc(Cl)ccc34)ccc2F)n1
inactive: NCI-H23 lung 22.3% | NCI-H226 lung 68.2%
active: NCI-H322M lung -12.7% | HOP-62 NSCLC -49.5% | NCI-H460 lung -22.7% | HOP-92 NSCLC -21.9% | A549/ATCC NSCLC 2.71% | 786-0 renal -80.1% | COLO 205 colon -72.7% | DU-145 prostate -1.6% | K-562 leukemia -31.4% | MALME-3M melanoma -75% | MDA-MB-231 breast -73.3% | RXF 393 renal -66.2% | SF-268 CNS -17.2% | SF-295 CNS -84.5% | SF-539 CNS -77.7% | UACC-257 melanoma -64.4% | M14 melanoma -67.8%

O=Nc1ccc(NO)c2ccccc12
inactive: NCI-H23 lung 90.6% and 68.3% | NCI-H322M lung 97.8% and 96.2% | HOP-62 NSCLC 103% and 90.5% | NCI-H460 lung 94.6% and 105% | HOP-92 NSCLC 95.1% and 92.9% | A549/ATCC NSCLC 106% and 27.5% | 786-0 renal 104% and 96.9% | COLO 205 colon 101% and 85.1% | DU-145 prostate 107% and 98% | K-562 leukemia 111% and 56.5% | MALME-3M melanoma 118% and 69.6% | MDA-MB-231 breast 89% and 73.5% | RXF 393 renal 114% and 97.2% | SF-268 CNS 102% and 83.9% | SF-295 CNS 99.3% and 121% | SF-539 CNS 96.8% and 109% | UACC-257 melanoma 104% and 52.4% | M14 melanoma 99.2% and 93.7%

Cc1nnc(NS(=O)(=O)c2ccc(N=Nc3ccc(N)nc3N)cc2)s1
inactive: NCI-H23 lung 100% and 110% | NCI-H226 lung 111% and 110% | NCI-H322M lung 114% and 92.8% | HOP-62 NSCLC 113% | NCI-H460 lung 110% and 112% | HOP-92 NSCLC 95.5% | A549/ATCC NSCLC 97.1% and 112% | 786-0 renal 102% and 99.8% | COLO 205 colon 110% | DU-145 prostate 118% and 105% | K-562 leukemia 105% | MALME-3M melanoma 110% | MDA-MB-231 breast 95.7% and 112% | RXF 393 renal 134% and 136% | SF-268 CNS 115% and 106% | SF-295 CNS 127% and 102% | SF-539 CNS 110% and 103% | UACC-257 melanoma 105% and 117% | M14 melanoma 101% and 108%

Nc1ccc(-c2nc3ccc4[nH]ncc4c3c3c2CCCC3)cc1F
active: RXF 393 renal -13%
inactive: NCI-H23 lung 19.7% | NCI-H226 lung 42.2% | NCI-H322M lung 41.3% | HOP-62 NSCLC 23.1% | NCI-H460 lung 24.8% | HOP-92 NSCLC 55.4% | A549/ATCC NSCLC 11.7% | 786-0 renal 37% | COLO 205 colon 12.4% | DU-145 prostate 38.6% | K-562 leukemia 30.2% | MALME-3M melanoma 28.3% | MDA-MB-231 breast 37.6% | SF-268 CNS 39.9% | SF-295 CNS 37.8% | SF-539 CNS 24.5% | UACC-257 melanoma 26.6% | M14 melanoma 24.9%

COc1ccccc1/C=C/C(=O)/C=C/c1ccccc1OC
-26% (active) and 24.7% (inactive): NCI-H23 lung
active: NCI-H226 lung -30.6% | HOP-62 NSCLC -22.7% and -19.7% | NCI-H460 lung 2.27% and -3.65% | A549/ATCC NSCLC -13.8% and -7.39% | 786-0 renal -56.9% and -47.8% | COLO 205 colon -73.7% and -57.9% | DU-145 prostate -11.9% and -11.3% | MALME-3M melanoma -33.8% and 2.49% | RXF 393 renal -87.5% and -89.7% | SF-539 CNS 3.38% and -29.1% | UACC-257 melanoma -29.2% and 6.89% | M14 melanoma 8.11% and -49.7%
17.5% (inactive) and 8.92% (active): MDA-MB-231 breast
-10.9% (active) and 33.9% (inactive): HOP-92 NSCLC
10.4% (inactive) and -31% (active): SF-295 CNS
inactive: NCI-H322M lung 30.6% and 38.9% | K-562 leukemia 10.9%
8.73% (active) and 21.3% (inactive): SF-268 CNS

C=C1CCC2C3(C)COC(c4ccc(NC(C)=O)cc4)OC3CCC2(C)C1C/C=C1/C(=O)OCC1O (stereo unspecified)
inactive: NCI-H23 lung 36.4% | NCI-H226 lung 64.5% | NCI-H322M lung 89% | HOP-62 NSCLC 85.5% | NCI-H460 lung 66.2% | HOP-92 NSCLC 72.6% | A549/ATCC NSCLC 35.9% | 786-0 renal 57.1% | COLO 205 colon 82.6% | DU-145 prostate 108% | K-562 leukemia 18.7% | MALME-3M melanoma 66.6% | MDA-MB-231 breast 87.3% | RXF 393 renal 62.6% | SF-268 CNS 94% | SF-295 CNS 25.1% | SF-539 CNS 69.6% | UACC-257 melanoma 30.5% | M14 melanoma 76.3%

Cn1cc(C2=C(c3cccc4ccccc34)C(=O)NC2=O)c2cc(Br)ccc21
inactive: NCI-H23 lung 93.5% | NCI-H226 lung 103% | NCI-H322M lung 100% | HOP-62 NSCLC 111% | NCI-H460 lung 104% | HOP-92 NSCLC 171% | A549/ATCC NSCLC 91.3% | 786-0 renal 84.7% | COLO 205 colon 92% | DU-145 prostate 110% | K-562 leukemia 87.2% | MALME-3M melanoma 143% | MDA-MB-231 breast 113% | RXF 393 renal 102% | SF-268 CNS 102% | SF-295 CNS 102% | SF-539 CNS 121% | UACC-257 melanoma 138% | M14 melanoma 114%

CCC(=C(c1ccc(OCCCN(C)C)cc1)c1ccc(OCCCN(C)C)cc1)c1ccc(Cl)cc1
active: NCI-H23 lung -80% | NCI-H226 lung -66.8% | NCI-H322M lung -96.8% | HOP-62 NSCLC -78% | NCI-H460 lung -71.1% | HOP-92 NSCLC -80% | A549/ATCC NSCLC -69.9% | 786-0 renal -86.8% | COLO 205 colon -67.3% | DU-145 prostate -90.8% | K-562 leukemia 0.345% | MALME-3M melanoma -79.6% | MDA-MB-231 breast -85% | RXF 393 renal -82.7% | SF-268 CNS -78.3% | SF-295 CNS -87.4% | SF-539 CNS -93.2% | UACC-257 melanoma -77.1% | M14 melanoma -83.5%

Nc1[nH]nc(Nc2ccccc2)c1-c1nc2ccccc2s1
inactive: NCI-H23 lung 24.2% | NCI-H226 lung 57.3% | NCI-H322M lung 37.6% | HOP-62 NSCLC 28.6% | A549/ATCC NSCLC 20% | 786-0 renal 10.2% | COLO 205 colon 64.2% | DU-145 prostate 27.8% | MALME-3M melanoma 83.4% | RXF 393 renal 36.3% | SF-268 CNS 31% | SF-295 CNS 28.6% | SF-539 CNS 55.1% | UACC-257 melanoma 50.6%
active: NCI-H460 lung 5.94% | HOP-92 NSCLC -15.8% | K-562 leukemia 4.83% | MDA-MB-231 breast -17% | M14 melanoma 6.41%

N#CC1C(=O)c2ccccc2C1c1ccccc1 (stereo unspecified)
inactive: NCI-H23 lung 97.4% and 102% | NCI-H322M lung 105% and 96.7% | HOP-62 NSCLC 98.8% and 107% | NCI-H460 lung 114% and 105% | HOP-92 NSCLC 75.2% and 84.7% | NCI-H522 lung 96.4% and 99% | A549/ATCC NSCLC 102% | 786-0 renal 93.1% and 89.8% | COLO 205 colon 115% | DU-145 prostate 109% and 104% | K-562 leukemia 120% and 101% | MALME-3M melanoma 96% and 106% | MDA-MB-231 breast 104% and 120% | RXF 393 renal 94.7% and 124% | SF-268 CNS 104% and 101% | SF-295 CNS 96% and 109% | SF-539 CNS 110% and 107% | UACC-257 melanoma 113% and 99.1% | M14 melanoma 104% and 105%

Cc1ccccc1SSc1ccccc1C
active: DU-145 prostate 6.96%
inactive: NCI-H23 lung 83.4% | NCI-H226 lung 95.6% | NCI-H322M lung 98.2% | HOP-62 NSCLC 96% | NCI-H460 lung 37.4% | HOP-92 NSCLC 81.2% | A549/ATCC NSCLC 98.8% | 786-0 renal 105% | COLO 205 colon 91.4% | K-562 leukemia 99.1% | MALME-3M melanoma 104% | MDA-MB-231 breast 82.7% | RXF 393 renal 73.8% | SF-268 CNS 95.2% | SF-295 CNS 80.3% | SF-539 CNS 104% | UACC-257 melanoma 105% | M14 melanoma 85.2%

COc1cc(OC)cc(-c2ccc(-c3ccc(C(=N)N)cn3)s2)c1
inactive: NCI-H23 lung 94.6% | NCI-H226 lung 70% | NCI-H322M lung 89.2% | HOP-62 NSCLC 86% | HOP-92 NSCLC 86.6% | A549/ATCC NSCLC 63.2% | 786-0 renal 74.3% | COLO 205 colon 49.4% | DU-145 prostate 66.3% | MALME-3M melanoma 99.5% | MDA-MB-231 breast 81.1% | RXF 393 renal 98.6% | SF-268 CNS 93.9% | SF-295 CNS 88.7% | SF-539 CNS 83.3% | UACC-257 melanoma 97.8% | M14 melanoma 95.7%
active: NCI-H460 lung 4.75% | K-562 leukemia 0.742%

COc1ccc(S(=O)(=O)Nc2cc(Sc3cccc4cccnc34)c(O)c3ccccc23)cc1
active: NCI-H460 lung 4.45% | COLO 205 colon -60.2% | K-562 leukemia -7.46% | MALME-3M melanoma 6.25% | SF-539 CNS -6.48% | UACC-257 melanoma -17% | M14 melanoma -13.4%
inactive: NCI-H23 lung 23.7% | NCI-H226 lung 41.2% | NCI-H322M lung 29.9% | HOP-62 NSCLC 45.8% | HOP-92 NSCLC 38.9% | A549/ATCC NSCLC 13.3% | 786-0 renal 28.5% | DU-145 prostate 19.5% | MDA-MB-231 breast 25% | RXF 393 renal 18.8% | SF-268 CNS 11.3% | SF-295 CNS 22.3%
